The results in this text go back to PubChem BioAssay (NCI).

About 79,000 compounds went through this panel and 15% of them were active in at least one assay; those are over-represented in the sample as a whole. Values without a mark were called inactive. Calls of active or inactive are those of the source. No stated cut-off is given here; in the data, active means growth inhibition above about 70%; inactive means the rest.

A short description of the assay: NCI Yeast Anticancer Drug Screen. Data for the mlh1 rad18 strain (AID 175). As to conditions: S. cerevisiae mlh1 rad18 strain growth inhibition; at 5.0 µM (retest, dose inferred, filed as 0.5); hits give high values. The gist of the method: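 Steps: expose repair-defective yeast to compound; measure growth; express inhibition against vehicle-treated controls.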
Take `O=[N+]([O-])c1ccc(CS(=O)(=O)C(Cl)Cl)o1`: the growth inhibition is 15%.
For `CC(C)c1cc([N+](=O)[O-])cc([N+](=O)[O-])c1O`, the growth inhibition is 6%.
The same measure for `O=P(c1cccc(C(F)(F)F)c1)(c1cccc(C(F)(F)F)c1)c1cccc(C(F)(F)F)c1.O=P(c1cccc(C(F)(F)F)c1)(c1cccc(C(F)(F)F)c1)c1cccc(C(F)(F)F)c1.[Cl][Sn]([Cl])([Cl])[Cl]`: 9%; for `COc1cc(N(CC(C)Br)CC(C)Br)ccc1N=Nc1ccccc1C(=O)O` (configuration not stated): 33%.
Regarding `C(=P(c1ccccc1)(c1ccccc1)c1ccccc1)[P+](c1ccccc1)(c1ccccc1)c1ccccc1.[Cl][Fe]([Cl])([Cl])[Br]`, the growth inhibition was 99% (active).
For the compound `COc1ccc2c(c1)CCC(N1CCCC(=O)C1)C2` (configuration not stated), the growth inhibition was 9%.
The same measure for `C1CCNCC1.O=C([CH-]C(=O)C(F)(F)F)c1ccc2c(c1)C(=O)c1ccccc1-2.O=C([CH-]C(=O)C(F)(F)F)c1ccc2c(c1)C(=O)c1ccccc1-2.O=C([CH-]C(=O)C(F)(F)F)c1ccc2c(c1)C(=O)c1ccccc1-2.O=C([CH-]C(=O)C(F)(F)F)c1ccc2c(c1)C(=O)c1ccccc1-2.[Eu+3]`: 40%; for `O=C1C(=O)C(Br)(Br)C(Br)=C1Br`: -4%.
With `CN(C)C(=S)Nc1nnc(NC23CC4CC(CC(C4)C2)C3)s1`, the growth inhibition was -2%.
To `C[CH2][Hg]` belongs 94% (active); to `c1cc2n[pH]nc2cn1` (configuration not stated), 6%; to `CCC[CH2][Sn]1([CH2]CCC)[O]CC(Cc2ccccc2)[O]1` (configuration not stated), 39%.
